According to PubChem BioAssay (NCI):
This is part of a sample that, as a whole, favours compounds with a hit. Of some 83,000 tested, about 20% had one in any assay.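 Step 1: grow cells in 96-well plates. Step 2: add test compound at a single concentration. Step 3: incubate 48 h. Step 4: record percent growth.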 Unmarked numbers belong to inactive results. Calls of active or inactive are those of the source. Rule for the calls: active = growth percent below 10; inactive = the rest.

Experiments:
Experiment in all cases: NCI-60 one-dose screen, 48 h (100 = growth as untreated, 0 = no growth, -100 = all killed)
Conditions in all cases: 10 µM unless noted
[1] = system: NCI-H23 lung
[2] = system: NCI-H226 lung
[3] = system: NCI-H322M lung
[4] = system: HOP-62 NSCLC
[5] = system: NCI-H460 lung
[6] = system: A549/ATCC NSCLC
[7] = system: 786-0 renal
[8] = system: COLO 205 colon
[9] = system: DU-145 prostate
[10] = system: MALME-3M melanoma
[11] = system: MDA-MB-231 breast
[12] = system: RXF 393 renal
[13] = system: SF-268 CNS
[14] = system: SF-295 CNS
[15] = system: SF-539 CNS
[16] = system: UACC-257 melanoma
[17] = system: M14 melanoma
[18] = system: NCI-H522 lung
[19] = system: K-562 leukemia

Compound: COc1ccc(-c2conc2-n2nc(-c3ccccc3)nc2-c2ccccc2)cc1
- growth [1]: 98.3%
- growth [2]: 89.7%
- growth [3]: 97.6%
- growth [4]: 95.9%
- growth [5]: 120%
- growth [6]: 114%
- growth [7]: 107%
- growth [8]: 112%
- growth [9]: 119%
- growth [10]: 105%
- growth [11]: 94%
- growth [12]: 113%
- growth [13]: 122%
- growth [14]: 98.8%
- growth [15]: 107%
- growth [16]: 115%
- growth [17]: 98.6%

Compound: COc1ccc(C(=O)C(CN(C)C)c2ccc(OC)cc2)cc1 (configuration not stated)
- growth [1]: 89.8%
- growth [2]: 84.2%
- growth [3]: 93.2%
- growth [4]: 96%
- growth [18]: -27.1% (active)
- growth [6]: 86.3%
- growth [7]: 28.6%
- growth [9]: 7.55% (active)
- growth [19]: 16.3%
- growth [10]: 84.9%
- growth [11]: 59.4%
- growth [12]: 55.8%
- growth [13]: 60.2%
- growth [14]: 101%
- growth [15]: 78.8%
- growth [16]: 45.3%
- growth [17]: 60.6%

Compound: Oc1c(C(Nc2ccccc2Br)c2ccccc2)ccc2cccnc12 (configuration not stated)
- growth [1]: 22.2%
- growth [2]: 35%
- growth [3]: 24.5%
- growth [4]: 19.6%
- growth [18]: -1.78% (active)
- growth [6]: 22.6%
- growth [7]: 6.91% (active)
- growth [8]: 32.4%
- growth [9]: 28.8%
- growth [19]: 11.4%
- growth [10]: 28.1%
- growth [11]: 37.7%
- growth [12]: 37.6%
- growth [13]: 18.5%
- growth [14]: 13.6%
- growth [15]: 19.9%
- growth [16]: 14.5%
- growth [17]: -14.2% (active)

Compound: CCCCCCCCCCCCCCCCCC(=O)OCCCCCCCCCCCCC
- growth [1]: 108%
- growth [2]: 97.2%
- growth [3]: 130%
- growth [4]: 125%
- growth [18]: 111%
- growth [6]: 99.5%
- growth [7]: 119%
- growth [8]: 121%
- growth [9]: 117%
- growth [19]: 119%
- growth [10]: 130%
- growth [11]: 135%
- growth [12]: 109%
- growth [13]: 106%
- growth [14]: 117%
- growth [15]: 101%
- growth [16]: 108%
- growth [17]: 114%

Compound: CCOC(=O)C1=C(C)NC(=S)NC1c1ccccc1 (configuration not stated)
- growth [1]: 108%
- growth [2]: 91.6%
- growth [3]: 108%
- growth [4]: 101%
- growth [18]: 91.6%
- growth [6]: 109%
- growth [7]: 101%
- growth [8]: 120%
- growth [9]: 109%
- growth [10]: 101%
- growth [11]: -95.7% (active)
- growth [12]: 117%
- growth [13]: 91.7%
- growth [14]: 103%
- growth [15]: 97.2%
- growth [16]: 101%
- growth [17]: 107%

Compound: Clc1ccc(-c2cnc3nonc3n2)s1
- growth [1]: 74.3%
- growth [2]: 100%
- growth [3]: 96.6%
- growth [4]: 84.5%
- growth [18]: 53.5%
- growth [6]: 85%
- growth [7]: 86.1%
- growth [8]: 67.6%
- growth [9]: 89.7%
- growth [19]: 41.7%
- growth [10]: 83%
- growth [11]: 85.2%
- growth [12]: 109%
- growth [13]: 82.7%
- growth [14]: 92.8%
- growth [15]: 97.5%
- growth [16]: 64.4%
- growth [17]: 86.6%

Compound: C=CCOC(=O)C1=C(C)NC2=C(C(=O)CCC2)C1c1ccc(F)cc1 (configuration not stated)
- growth [1]: 92.4%
- growth [2]: 89.9%
- growth [3]: 95.6%
- growth [4]: 85.9%
- growth [18]: 82.4%
- growth [6]: 97.3%
- growth [7]: 99.9%
- growth [8]: 103%
- growth [9]: 113%
- growth [19]: 96.3%
- growth [10]: 111%
- growth [11]: 98%
- growth [12]: 111%
- growth [13]: 106%
- growth [14]: 102%
- growth [15]: 102%
- growth [16]: 92.8%
- growth [17]: 96.1%

Compound: CC[C@]1(O)C[C@H]2CN(CCc3c([nH]c4ccccc34)C(C(=O)OC)(c3cc4c(cc3OC)N(C)[C@H]3[C@@](O)(C(=O)OC)[C@H](OC(C)=O)[C@]5(CC)[C@@H]6C[C@@H]6CN6CC[C@]43[C@@H]65)C2)C1 (some centres not stated)
- growth [1]: 19.8%
- growth [2]: -25.3% (active)
- growth [3]: 53.8%
- growth [4]: 24.6%
- growth [18]: -9.66% (active)
- growth [6]: 19.8%
- growth [7]: -8.75% (active)
- growth [9]: 12.1%
- growth [10]: 20.5%
- growth [11]: -12% (active)
- growth [12]: 35%
- growth [13]: -4.98% (active)
- growth [14]: -15.1% (active)
- growth [15]: -22% (active)
- growth [16]: 68.2%
- growth [17]: -72% (active)

Compound: O=c1c2cc(Cl)ccc2oc2ccc(OCCCCCN3CCCCCC3)cc12
- growth [1]: 87.5%
- growth [2]: 90.1%
- growth [3]: 89.6%
- growth [4]: 79.7%
- growth [18]: 80.2%
- growth [6]: 61.2%
- growth [7]: 70.2%
- growth [8]: 76.7%
- growth [9]: 91.9%
- growth [19]: 34.6%
- growth [10]: 114%
- growth [11]: 84.4%
- growth [12]: 84.4%
- growth [13]: 87.4%
- growth [14]: 97.5%
- growth [15]: 94.1%
- growth [16]: 83.7%
- growth [17]: 45.2%
